Laboratory results reported in PubChem BioAssay (EPA / NIEHS).
Several values for one entry are separate records, joined by “and”; a condition that tells them apart may be missing. Equal entries are not always repeated. Records with an inconclusive call do not appear. More than one record can exist for a structure, and the calls need not agree. Activity calls are given as the source filed them. How the source made its calls, unless noted: active means hit-call score of the fitted dose curve at least 0.9, where 1 is the maximum; inactive means score below 0.9.

Columns and labels:
[1] = biological target: Retinoic acid receptor RXR-alpha (Homo sapiens) (UniProt P19793); assay: ATG_RXRa_TRANS: Attagene TRANS-FACTORIAL HepG2 Assay for human Retinoid X Receptor alpha (RXRa) (AID 2283012; active means hit-call score of the fitted dose curve at least 0.9, where 1 is the maximum)
Retinoic acid receptor RXR-alpha (Homo sapiens), sequence (P19793 whole entry, looked up, the tested form may be a part): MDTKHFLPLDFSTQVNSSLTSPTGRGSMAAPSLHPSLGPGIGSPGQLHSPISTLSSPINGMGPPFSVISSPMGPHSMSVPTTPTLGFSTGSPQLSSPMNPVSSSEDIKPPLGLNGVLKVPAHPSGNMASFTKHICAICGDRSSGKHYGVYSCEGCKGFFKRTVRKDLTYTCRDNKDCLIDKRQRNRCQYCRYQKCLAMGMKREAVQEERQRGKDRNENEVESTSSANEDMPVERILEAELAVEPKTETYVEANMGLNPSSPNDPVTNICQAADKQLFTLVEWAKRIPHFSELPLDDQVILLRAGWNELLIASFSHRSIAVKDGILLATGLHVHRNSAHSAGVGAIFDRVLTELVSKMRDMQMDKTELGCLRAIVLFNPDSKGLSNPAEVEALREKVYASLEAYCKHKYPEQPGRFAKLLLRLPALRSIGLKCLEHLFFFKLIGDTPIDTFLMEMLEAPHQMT
Method in brief: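 Cells (HepG2) carried transiently transfected GAL4-responsive reporter units. Following a 24 h chemical incubation, reporter mRNA induction was read via RT-PCR fragment analysis; DMSO served as negative control and baseline.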

[2] = biological target: human Retinoid X Receptor beta (RXRb), RXRB (gene 6257) (UniProt P28702); assay: ATG_RXRb_TRANS: Attagene TRANS-FACTORIAL HepG2 Assay for human Retinoid X Receptor beta (RXRb) (AID 2283013; active means hit-call score of the fitted dose curve at least 0.9, where 1 is the maximum)
human Retinoid X Receptor beta (RXRb), RXRB (gene 6257), sequence (P28702 whole entry, looked up): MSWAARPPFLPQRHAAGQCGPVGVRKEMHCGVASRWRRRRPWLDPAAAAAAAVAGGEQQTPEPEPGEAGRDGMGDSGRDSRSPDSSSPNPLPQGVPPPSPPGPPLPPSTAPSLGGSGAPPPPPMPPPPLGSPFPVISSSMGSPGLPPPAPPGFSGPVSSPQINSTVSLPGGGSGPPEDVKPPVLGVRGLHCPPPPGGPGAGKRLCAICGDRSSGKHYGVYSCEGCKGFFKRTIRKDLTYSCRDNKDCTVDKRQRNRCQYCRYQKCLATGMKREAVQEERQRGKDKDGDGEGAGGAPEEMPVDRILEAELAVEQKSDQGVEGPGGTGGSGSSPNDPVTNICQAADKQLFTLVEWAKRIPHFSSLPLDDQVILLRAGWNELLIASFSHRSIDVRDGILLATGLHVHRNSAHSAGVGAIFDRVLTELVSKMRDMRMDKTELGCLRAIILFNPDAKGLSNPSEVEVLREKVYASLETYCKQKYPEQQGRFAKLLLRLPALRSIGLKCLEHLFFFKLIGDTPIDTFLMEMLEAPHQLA
Method in brief: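 Multiplexed TRANS reporter assay in HepG2; 24 h dosing; reporter mRNA by RT-PCR/CE fluorescence; gain-of-signal relative to DMSO.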

[3] = biological target: human Thyroid Receptor alpha (THRa1), THRA (gene 7067) (UniProt P10827); assay: ATG_THRa1_TRANS: Attagene TRANS-FACTORIAL HepG2 Assay for human Thyroid Receptor alpha (THRa1) (AID 2283014; active means hit-call score of the fitted dose curve at least 0.9, where 1 is the maximum)
human Thyroid Receptor alpha (THRa1), THRA (gene 7067), sequence (P10827 whole entry, looked up, the tested form may be a part): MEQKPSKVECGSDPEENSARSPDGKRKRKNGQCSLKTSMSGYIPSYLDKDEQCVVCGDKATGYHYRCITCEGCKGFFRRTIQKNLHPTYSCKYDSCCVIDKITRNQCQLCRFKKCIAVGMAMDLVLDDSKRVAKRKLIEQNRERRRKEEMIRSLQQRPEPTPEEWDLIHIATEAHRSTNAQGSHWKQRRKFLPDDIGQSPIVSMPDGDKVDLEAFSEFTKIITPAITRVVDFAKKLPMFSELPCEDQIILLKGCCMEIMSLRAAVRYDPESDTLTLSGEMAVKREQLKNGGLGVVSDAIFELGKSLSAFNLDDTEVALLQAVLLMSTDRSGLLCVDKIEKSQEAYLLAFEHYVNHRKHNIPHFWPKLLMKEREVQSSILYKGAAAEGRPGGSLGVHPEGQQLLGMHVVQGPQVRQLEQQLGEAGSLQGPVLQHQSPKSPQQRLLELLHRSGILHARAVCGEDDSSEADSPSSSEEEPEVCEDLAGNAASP
Method in brief: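 HepG2 cells transiently transfected with multiplexed GAL4-UAS reporter units for exogenous chimeric THRa1-Gal4; reporter mRNA measured 24 h after dosing by RT-PCR, 6-FAM labelling, HpaI digestion and capillary electrophoresis. Gain-of-signal fitted versus DMSO baseline.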

[4] = read-out: E-selectin (Homo sapiens) (UniProt P16581); assay: BSK_3C_Eselectin: BioMAP Diversity Plus: 3C Assay for Eselectin Biomarker Activity (AID 2283015); settings: primary human endothelial cells (HUVEC); actives raise or lower the signal
Method in brief: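 Primary human umbilical vein endothelial cells (3C system) were dosed with chemical and cell-surface E-selectin measured by ELISA 24 h later. Bidirectional curve fitting used DMSO as negative control and baseline.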

[5] = read-out: Interleukin-1 alpha (IL1a), IL1A (gene 3552); assay: BSK_BE3C_IL1a: BioMAP Diversity Plus: BE3C Assay for Interleukin-1 alpha (IL1a) Biomarker Activity (AID 2283016); settings: primary human bronchial epithelial cells; actives raise or lower the signal
Method in brief: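 Cultures of primary human bronchial epithelial cells receive test chemical. After 24 h, IL-1a is quantified by ELISA, while parallel wells are fixed in TCA and SRB-stained for total protein. Changes in either direction are fitted relative to DMSO.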

[6] = read-out: Monocyte Chemoattractant Protein-1 (MCP1), CCL2 (gene 6347); assay: BSK_3C_MCP1: BioMAP Diversity Plus: 3C Assay for Monocyte Chemoattractant Protein-1 (MCP1) Biomarker Activity (AID 2283017); settings: primary human endothelial cells (HUVEC); actives raise or lower the signal
Method in brief: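 Primary human umbilical vein endothelial cells (3C system) were exposed to test chemical for 24 h, after which MCP-1 was quantified by ELISA. Activity was fitted bidirectionally against DMSO as negative control and baseline.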

[7] = read-out: Monocyte Chemoattractant Protein-1 (MCP1), CCL2 (gene 6347); assay: BSK_4H_MCP1: BioMAP Diversity Plus: 4H Assay for Monocyte Chemoattractant Protein-1 (MCP1) Biomarker Activity (AID 2283018); settings: primary human endothelial cells (HUVEC); actives raise or lower the signal
Method in brief: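 Readout: MCP-1 ELISA on compound-treated HUVEC, sampled 24 h post-dosing. Baseline and negative control DMSO; bidirectional fit. Overt toxicity checked alongside by sulforhodamine B protein staining at time of biomarker measurement.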

[8] = read-out: Human Leukocyte Antigen - DR isotype (HLADR), HLA-DRA (gene 3122); assay: BSK_3C_HLADR: BioMAP Diversity Plus: 3C Assay for Human Leukocyte Antigen - DR isotype (HLADR) Biomarker Activity (AID 2283019); settings: primary human endothelial cells (HUVEC); actives raise or lower the signal
Method in brief: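 Primary human umbilical vein endothelial cells (3C system) were dosed with compound and cell-surface HLA-DR was quantified by ELISA at 24 h. Activity was fitted bidirectionally against DMSO as negative control and baseline.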

[9] = read-out: Interleukin-8 (IL8), CXCL8 (gene 3576); assay: BSK_3C_IL8: BioMAP Diversity Plus: 3C Assay for Interleukin-8 (IL8) Biomarker Activity (AID 2283020); settings: primary human endothelial cells (HUVEC); actives raise or lower the signal
Method in brief: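 Human vascular endothelial cells (umbilical vein) in the 3C system; IL-8 level detected by ELISA at 24 h post-dose, with DMSO as baseline.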

[10] = read-out: Monokine induced gamma interferon (MIG), CXCL9 (gene 4283); assay: BSK_3C_MIG: BioMAP Diversity Plus: 3C Assay for Monokine induced gamma interferon (MIG) Biomarker Activity (AID 2283021); settings: primary human endothelial cells (HUVEC); actives raise or lower the signal;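 on AC50: MIG protein level measured by immunoassay in the treated endothelial cultures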
Method in brief: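 After 24 h of treatment, human umbilical vein endothelial cultures (3C system) had their MIG biomarker level determined by ELISA, with DMSO serving as negative control.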

[11] = BSK_3C_SRB: Viability Assessment in the BioMAP Diversity Plus: 3C Assay (AID 2283023); settings: primary human endothelial cells (HUVEC);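 further: fitted both ways against DMSO so a hit may be signal rise or drop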
Method in brief: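 Primary human umbilical vein endothelial cells in the 3C system were read 24 h after compound dosing. Total protein was stained with 0.1% sulforhodamine B after 10% TCA fixation and read at 560 nm, with bidirectional fitting against DMSO as baseline.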

[12] = read-out: Matrix Metallopeptidase 1 (MMP1), MMP1 (gene 4312); assay: BSK_BE3C_MMP1: BioMAP Diversity Plus: BE3C Assay for Matrix Metallopeptidase 1 (MMP1) Biomarker Activity (AID 2283024); settings: primary human bronchial epithelial cells; actives raise or lower the signal
Method in brief: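 Dose cells, wait 24 h, run MMP1 ELISA; cells are human bronchial epithelial primaries. Both increases and decreases relative to DMSO counted.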

[13] = BSK_3C_Vis: BioMAP Diversity Plus: 3C Assay for Morphology Visualization (AID 2283025); settings: primary human endothelial cells (HUVEC);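 further: fitted both ways so gain or loss versus DMSO counts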;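 on AC50: light microscopy image of cell morphology used as background control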
Method in brief: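 Endothelial cells from human umbilical vein were treated with test chemicals for 24 h and inspected by light microscopy for changes in cell conformation.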

[14] = read-out: Pselectin, SELP (gene 6403); assay: BSK_4H_Pselectin: BioMAP Diversity Plus: 4H Assay for Pselectin Biomarker Activity (AID 2283026); settings: primary human endothelial cells (HUVEC); actives raise or lower the signal
Method in brief: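 Human vascular endothelium from umbilical vein; P-selectin measured by ELISA at 24 h post-dose, with cytotoxicity checked by sulforhodamine B total-protein staining in parallel cultures (0.1% SRB after 10% TCA fixation, read at 560 nm).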

[15] = read-out: Thrombomodulin, THBD (gene 7056); assay: BSK_3C_Thrombomodulin: BioMAP Diversity Plus: 3C Assay for Thrombomodulin Biomarker Activity (AID 2283029); settings: primary human endothelial cells (HUVEC); actives raise or lower the signal
Method in brief: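 Thrombomodulin ELISA, human primary HUVEC, 24 h post-dose; data fitted in both directions relative to DMSO.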

[16] = read-out: Urokinase-type plasminogen activator receptor (uPAR), PLAUR (gene 5329); assay: BSK_4H_uPAR: BioMAP Diversity Plus: 4H Assay for Urokinase-type plasminogen activator receptor (uPAR) Biomarker Activity (AID 2283030); settings: primary human endothelial cells (HUVEC); actives raise or lower the signal
Method in brief: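 Primary human umbilical vein endothelial cells were exposed to chemical for 24 h before cell-surface uPAR was quantified by ELISA. Activity was fitted bidirectionally against the DMSO negative control baseline.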

[17] = read-out: Vascular endothelial growth factor receptor 2 (Homo sapiens) (UniProt P35968); assay: BSK_4H_VEGFRII: BioMAP Diversity Plus: 4H Assay for Vascular endothelial growth factor receptor 2 (VEGFR2) Biomarker Activity (AID 2283031); settings: primary human endothelial cells (HUVEC); actives raise or lower the signal;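 on AC50: cell-surface VEGFR2 protein level quantified by ELISA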
Method in brief: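 Primary human umbilical vein endothelial cells in the BioMAP 4H system were dosed with test chemical, and 24 h later VEGFRII was measured by ELISA. Activity was fitted bidirectionally against DMSO as negative control and baseline.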

[18] = biological target: human Vitamin D Receptor (VDR), VDR (gene 7421) (UniProt P11473); assay: ATG_VDR_TRANS: Attagene TRANS-FACTORIAL HepG2 Assay for human Vitamin D Receptor (VDR) (AID 2283022; active means hit-call score of the fitted dose curve at least 0.9, where 1 is the maximum)
human Vitamin D Receptor (VDR), VDR (gene 7421), sequence (P11473 whole entry, looked up, the tested form may be a part): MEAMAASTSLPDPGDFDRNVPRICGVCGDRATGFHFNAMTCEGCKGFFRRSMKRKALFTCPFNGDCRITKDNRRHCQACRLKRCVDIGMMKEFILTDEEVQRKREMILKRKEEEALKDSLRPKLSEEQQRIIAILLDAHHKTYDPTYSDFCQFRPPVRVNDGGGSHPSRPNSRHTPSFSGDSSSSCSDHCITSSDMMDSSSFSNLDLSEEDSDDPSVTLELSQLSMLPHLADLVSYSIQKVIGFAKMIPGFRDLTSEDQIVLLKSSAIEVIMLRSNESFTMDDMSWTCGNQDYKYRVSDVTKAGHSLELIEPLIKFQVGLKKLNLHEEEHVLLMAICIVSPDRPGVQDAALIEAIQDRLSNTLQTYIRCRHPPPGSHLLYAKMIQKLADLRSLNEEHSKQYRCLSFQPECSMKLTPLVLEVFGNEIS
Method in brief: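 HepG2 cells were transiently transfected with multiple GAL4-UAS reporter units, so signal reflects exogenous chimeric receptor-Gal4 activity. After 24 h compound exposure, reporter mRNA was measured by RT-PCR, fluorescent labelling and capillary electrophoresis, fitted for gain of signal versus DMSO.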

[19] = BSK_4H_SRB: Viability Assessment in the BioMAP Diversity Plus: 4H Assay (AID 2283027); settings: primary human endothelial cells (HUVEC);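 further: cells exposed to compound for 24 h before staining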
Method in brief: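 Human umbilical vein endothelial cells, 24 h after chemical dosing; total protein measured by 0.1% sulforhodamine B staining after 10% TCA fixation, read at 560 nm. Bidirectional fitting against DMSO.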

[20] = BSK_BE3C_SRB: Viability Assessment in the BioMAP Diversity Plus: BE3C Assay (AID 2283028); settings: primary human bronchial epithelial cells
Method in brief: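 Human primary bronchial epithelial cells were exposed to test chemicals for 24 h. Total protein in parallel cultures was then measured by staining with 0.1% sulforhodamine B after 10% TCA fixation, with absorbance read at 560 nm. Activity was fitted bidirectionally against DMSO.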

Measured: AC50

E-selectin (Homo sapiens), sequence (P16581 whole entry, looked up): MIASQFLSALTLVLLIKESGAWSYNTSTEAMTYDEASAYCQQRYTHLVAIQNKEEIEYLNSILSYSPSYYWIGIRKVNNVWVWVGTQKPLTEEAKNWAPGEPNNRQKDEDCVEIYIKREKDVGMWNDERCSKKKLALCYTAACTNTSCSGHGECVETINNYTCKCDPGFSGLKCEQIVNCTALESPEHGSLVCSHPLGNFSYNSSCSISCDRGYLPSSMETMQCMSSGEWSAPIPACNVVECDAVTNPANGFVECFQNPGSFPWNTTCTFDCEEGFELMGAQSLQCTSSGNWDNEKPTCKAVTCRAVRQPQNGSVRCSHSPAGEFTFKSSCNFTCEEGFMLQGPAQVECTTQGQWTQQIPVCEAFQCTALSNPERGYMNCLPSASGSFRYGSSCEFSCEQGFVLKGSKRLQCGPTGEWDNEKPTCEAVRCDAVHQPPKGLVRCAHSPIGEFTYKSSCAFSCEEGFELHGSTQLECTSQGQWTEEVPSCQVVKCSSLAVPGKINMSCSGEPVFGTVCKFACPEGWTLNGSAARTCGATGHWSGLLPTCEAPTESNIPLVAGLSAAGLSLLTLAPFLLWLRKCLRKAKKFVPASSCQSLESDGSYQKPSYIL

C#C[C@]1(O)CC[C@H]2[C@@H]3CCC4=CC(=O)CC[C@@H]4[C@H]3CC[C@@]21C
active: [4] 11.5 µM | [6] 6.01 µM | [8] 7.59 µM | [9] 5.01 µM | [11] 5.17 µM | [16] 11 µM | [17] 20 µM
not listed: [18] | [19] | [20]
inactive: all other assays above

CCC(C)(C)C1CCC(O)CC1 (configuration not stated)
active: [2] 58.7 µM [middle of 4 runs]
not listed: [20]
inactive: all other assays above

COC(=O)CCCCC(=O)OC
not listed: [5] | [19]
inactive: all other assays above

OC1CCC(C2CCCCC2)CC1 (configuration not stated)
not listed: [5] | [20]
inactive: all other assays above

CC[C@H](c1ccc(O)cc1)[C@@H](CC)c1ccc(O)cc1
inactive: [1] | [3] | [18] | [17]
active: [2] 3.79 µM [middle of 4 runs] | [4] 34.8 µM | [6] 32.1 µM | [7] 20 µM | [8] 20.9 µM | [9] 33.6 µM | [10] 37.4 µM | [11] 27.9 µM | [12] 38 µM | [13] 22.3 µM | [14] 20.3 µM | [15] 31 µM | [16] 26 µM

OCCC(F)(F)C(F)(F)C(F)(F)C(F)(F)C(F)(F)C(F)(F)C(F)(F)C(F)(F)F
inactive: [1] | [2] | [3] | [4] | [6] | [7] | [9] | [10] | [18] | [11] | [12] | [13] | [14] | [15] | [16] | [17]
active: [4] 30 µM | [6] 42.5 µM and 24.3 µM | [7] 43.6 µM | [8] 20 µM and 27.8 µM and 30 µM | [9] 48.2 µM | [10] 48.6 µM | [18] 100 µM | [11] 29.1 µM and 19 µM | [12] 48 µM | [14] 14.5 µM and 13.5 µM | [16] 39.7 µM and 27.8 µM | [17] 47.9 µM and 20.6 µM
